Compound activity as filed in PubChem.
Hits are enriched below; roughly 13% of the tested compounds scored in any of these assays.
Lassa entry inh = inhibitors of Lassa virus binding or cell entry; Lassa virus pseudotype entry inhibition, cell reporter; Potency, µM (highest dose often 37.9 µM), without a hit: at the top dose activity change, negative = inhibition, usual class: inhibitors; 1.2% of 300,000 active; calls by dose curve; tested in HEK293 cells; note: potency is the fitted concentration of half-maximal effect; % is set by controls: 0 for no effect and ±100 for the full control effect; nearly all actives have a fitted effect of over 50% in size
Cycloheximide cs = affects cycloheximide protein synthesis inhibition readout, counter-screen. cell reporter, cycloheximide protein synthesis inhibition counterscreen. max response, %. 12% of 300,000 active. AID 2314; in the data active = max response mostly above about 13%, no sharp cut-off; inactive = mostly below about 14%; note: read at 38.3 µM for the half of the compounds with a filed dose; 0% is about no effect
HCV inh = inhibitors of hepatitis C virus infection. Huh7.5.1 HCVcc-Cre infection, luciferase reporter, 44 h. Potency, µM (highest dose often 41.8 µM), for the others: at the highest dose activity change, negative = inhibition, hits mostly inhibitors. 3.4% of 340,000 active. AID 651820; active = well fitted inhibition curve with a large enough effect; inconclusive = small, poorly fitted or top-dose-only effect, or another doubt; inactive = no such curve, though single readings can be large or run the other way; note: potency is the fitted concentration of half-maximal effect; % is set by controls: 0 for no effect and ±100 for the full control effect
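Luciferase read-out (15 sec integration) after a 15 min room-temperature substrate step quantifies HCVcc-Cre infection. Cells, 1,000 per well, had compound added 4 h post-plating, then virus at ~0.5 moi, and were cultured 44 h.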
FMDV antiviral = antivirals against foot and mouth disease virus; Potency, µM (doses to about 57.9 µM), inactives show at the highest dose activity change, negative = inhibition, hits mostly inhibitors; 1.2% of 410,000 active; FMDV antiviral cell-based qHTS; calls by dose curve; tested in HEK293T cells; note: read-out not given here; potency is the fitted concentration of half-maximal effect; % is set by controls: 0 for no effect and ±100 for the full control effect; nearly all actives have a fitted effect of over 45% in size
Shiga toxin inh = inhibitors of Shiga toxin in Vero cells | Vero cells, Shiga toxin protein synthesis inhibition reporter | inhibition, % at 38.7 µM | 9.2% of 290,000 active; in the data active = inhibition mostly above about 28%, no sharp cut-off; inactive = mostly below about 43%; note: 0% is about no effect
Marburg entry inh = inhibitors of Marburg virus binding or cell entry; 1.8% of 300,000 active; Marburg virus pseudotyped entry inhibition, cell reporter; Potency, µM (series often up to 37.8 µM), for the others: at the top dose activity change, negative = inhibition, hits mostly inhibitors; calls by dose curve; tested in HEK293 cells; note: potency is the fitted concentration of half-maximal effect; % is set by controls: 0 for no effect and ±100 for the full control effect
An asterisk follows results filed as active; ? = inconclusive; / = no result given; [ ] = dose if it differs, or a comment.

SMILES	Lassa entry inh	Cycloheximide cs	HCV inh	FMDV antiviral	Shiga toxin inh	Marburg entry inh
CCOC(=O)c1ccc(NC(=O)C2(c3ccc(OC)cc3)CCOCC2)cc1	?	-1.3	-22.4%	-22.2%	-19.2	-12.3%
Nc1c(-c2ccccc2)c(CN2CCOCC2)nn1-c1ccccc1	/	-9.2	-2.3%	13.3%	-12.4	/
COc1ccc2[nH]c3c(c2c1)CCn1c-3nc2ccccc2c1=O	-13.5%	37.6*	-5.2%	-6.2%	97.4*	?
O=C(OCC(=O)N1CCN(C(=O)c2ccco2)CC1)c1ccccc1O	14.3%	20.5	12.8%	27.1%	32.5*	18.3%
O=C(Nc1ccc(Oc2ccccc2)cc1)c1csc([C@@H]2O[C@H](CO)[C@H](O)[C@H](O)[C@H]2O)n1	/	/	/	-3.6%	/	/
CC(C)c1ccc(OCc2nnc(SCC(=O)N3CCCCC3)o2)cc1	?	31.8*	?	0.0%	26.5	?
Cc1ccc(NC(=O)CN2CCCC2)cc1	/	2.5	3.9%	-8.6%	/	/
O=C(CCc1ccccc1Cl)Nc1ccc(S(=O)(=O)N2CCOCC2)cc1	?	/	-9.3%	-19.3%	/	-5.1%
Cc1ccc(S(=O)(=O)N2CCCc3cc(NC(=O)c4c(F)cccc4F)ccc32)cc1	-30.0%[46.1 µM]	0.3	10µM*	-8.2%	12.5	/
CCN(CC)c1ccc(/C=N/NC(=O)c2ccco2)cc1	4.47µM*	49.2*	?	-37.2%	52.5*	7.31µM*
O=C(Nc1ccn(Cc2ccc(Cl)cc2)n1)c1ccc2c(c1)OCO2	4.1%	21.9	11.9%	-2.4%	50.1*	16.2%
O=c1oc2ccccc2c(O)c1Cc1cc(Cl)c2cccnc2c1O	4.3%[46.1 µM]	-2.1	1.5%	-12.8%	-3.2	-0.1%[46.1 µM]
c1ccc(SCc2nc(-c3ccncc3)no2)cc1	8.8%	43.8*	7.4%	/	84.0*	22.2%
CCOC(=O)C(C)S(=O)(=O)c1ccc(C(F)(F)F)cn1 (centres undefined)	-0.2%	1.1	3.1%	-2.1%	-6.1	-1.5%
Cc1ccccc1NC(=O)Cn1nc(C)c2ccccc2c1=O	6.8%	-1.3	-14.4%	-2.9%	-12.7	?
O=C(CCO)c1ccc(O)cc1	/	-2.6	21.4%	-2.8%	-12.4	/
O=C(CCCC(=O)c1ccc(F)cc1)c1ccc(F)cc1	?	55.0*	0.0%	55.3%	107.1*	?
O=C(CN1CCCCCC1)Nc1ccc(Br)cc1	20.8%[14.3 µM]	24.4*	/	30.7%	40.1	-20.9%
Brc1ccsc1-c1csc(-c2ccncc2)n1	/	43.0*	?	69.1%	87.0*	/
COc1ccc(/C=C/c2nnc(NC(=O)COc3ccccc3)s2)cc1	18.1%	-2.4	2.0%	-16.8%	27.9	12.6%[46.1 µM]
Nc1ccccc1-c1ccc(Cl)cc1	?	/	?	0.5%	/	7.2%
CC(=O)Nc1ccc2c(c1)CCc1ccccc1-2	-0.1%[46.1 µM]	46.5*	-21.1%	32.3%	96.9*	?
CC1(C(=O)NCc2ccccc2)CSCC(=O)N1Cc1cccs1 (centres undefined)	/	/	/	-11.7%	/	/
Cc1c(OC(C)C(=O)NCc2cccnc2)ccc2c3c(c(=O)oc12)CCCC3 (centres undefined)	/	-2.3	-26.9%	-24.1%	-12.2	/
O=C(N/N=C\c1ccc(Cl)cc1Cl)c1sccc1-n1cccc1	5.7%	0.8	?	0.0%	17.8	-11.3%
Cc1cnc(NC(=O)COc2ccccc2Cl)s1	1.83µM*	10.7	-6.6%	10µM*	-14.5	2.31µM*
O=C(Nc1ccc2c(c1)CCC2)c1ccc(F)c(S(=O)(=O)N2CCOCC2)c1	?	26.5*	15.8µM*	-26.0%	35.7*	?
O=C(NC(=S)Nc1cccc(F)c1)c1cccc([N+](=O)[O-])c1	/	19.7*	-21.1%	18.9%	67.0*	/
S=c1[nH]nc(-c2ccc(Br)cc2)n1-c1ccc2c(c1)OCCO2	?	12.5	-2.0%	-11.5%	12.6	-11.2%
